Screen size: about 47,000 compounds; about 200 (0.43%) were called active. Not shown: some 1% with an inconclusive outcome.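 How the source made its calls: active means inhibition of aggregate fluorescence above about 70%, also judged a hit by eye on the cell image (limit read from the data, passing the limit was not always enough); inconclusive means no rule stated for this call; inactive means not judged a hit on image review.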 The full list was thinned out, with actives kept by preference.
assay: clearance of mutant huntingtin inclusions, primary screen, imaging, HeLa Exon1htt(103Q)mCFP, confocal imaging (AID 853); details: aggregate imaging, at 1.5 µM; fraction fluorescence in grains: measured here: aggregate grain fluorescence fraction, stronger effect = lower value; inhibition: stronger effect = higher value;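 further: cells exposed to compound for three days before fixation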

Structure (SMILES)	fraction fluorescence in grains	inhibition
CC(C)c1ccc(OCC(=O)N2CCN(C)CC2)c(Br)c1	48.9	-31% (inactive)
c1cc2c(cc1CCNC1CCCCCC1)OCO2	16.3	11.1% (inactive)
N#Cc1ccc(Cn2cc(C(=O)c3ccco3)c3ccccc32)cc1	6.7	83.1% (active)
CCN1CCN(C(=O)Cc2coc3cc(C)cc(C)c23)CC1	24	-20.7% (inactive)
COc1ccc(CCn2c(O)c(C=NC3CC3)c(=O)[nH]c2=O)cc1OC	56	-52.1% (inactive)

Source: PubChem BioAssay AID853 (Columbia University Molecular Screening Center, 2007)
